# Laboratory results reported in PubChem BioAssay.
# Unmarked numbers belong to inactive results. The source made the active and inactive calls. Cut-off read from the data, not from the text of the source, unless noted: active = inhibition above about 30%; inactive = the rest.
# What was measured:
# [1] = target: Nuclear receptor coactivator 3 (Homo sapiens) (UniProt Q9Y6Q9); test: SRC3 coactivator transcriptional activity inhibitors, confirmation, cell-based, luminescence, quadruplicate (AID 588792;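 active = mean inhibition over 43.08%, the solvent-only control mean plus 3 SD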;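 note: 0% = DMSO treated cells and 100% = gossypol at 36 µM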); conditions: HEK293 GAL4-SRC3 luciferase reporter, at 3.6 µM, active compounds read high
# Sequence of Nuclear receptor coactivator 3 (Homo sapiens) (Q9Y6Q9 whole entry, looked up, the tested form may be a part): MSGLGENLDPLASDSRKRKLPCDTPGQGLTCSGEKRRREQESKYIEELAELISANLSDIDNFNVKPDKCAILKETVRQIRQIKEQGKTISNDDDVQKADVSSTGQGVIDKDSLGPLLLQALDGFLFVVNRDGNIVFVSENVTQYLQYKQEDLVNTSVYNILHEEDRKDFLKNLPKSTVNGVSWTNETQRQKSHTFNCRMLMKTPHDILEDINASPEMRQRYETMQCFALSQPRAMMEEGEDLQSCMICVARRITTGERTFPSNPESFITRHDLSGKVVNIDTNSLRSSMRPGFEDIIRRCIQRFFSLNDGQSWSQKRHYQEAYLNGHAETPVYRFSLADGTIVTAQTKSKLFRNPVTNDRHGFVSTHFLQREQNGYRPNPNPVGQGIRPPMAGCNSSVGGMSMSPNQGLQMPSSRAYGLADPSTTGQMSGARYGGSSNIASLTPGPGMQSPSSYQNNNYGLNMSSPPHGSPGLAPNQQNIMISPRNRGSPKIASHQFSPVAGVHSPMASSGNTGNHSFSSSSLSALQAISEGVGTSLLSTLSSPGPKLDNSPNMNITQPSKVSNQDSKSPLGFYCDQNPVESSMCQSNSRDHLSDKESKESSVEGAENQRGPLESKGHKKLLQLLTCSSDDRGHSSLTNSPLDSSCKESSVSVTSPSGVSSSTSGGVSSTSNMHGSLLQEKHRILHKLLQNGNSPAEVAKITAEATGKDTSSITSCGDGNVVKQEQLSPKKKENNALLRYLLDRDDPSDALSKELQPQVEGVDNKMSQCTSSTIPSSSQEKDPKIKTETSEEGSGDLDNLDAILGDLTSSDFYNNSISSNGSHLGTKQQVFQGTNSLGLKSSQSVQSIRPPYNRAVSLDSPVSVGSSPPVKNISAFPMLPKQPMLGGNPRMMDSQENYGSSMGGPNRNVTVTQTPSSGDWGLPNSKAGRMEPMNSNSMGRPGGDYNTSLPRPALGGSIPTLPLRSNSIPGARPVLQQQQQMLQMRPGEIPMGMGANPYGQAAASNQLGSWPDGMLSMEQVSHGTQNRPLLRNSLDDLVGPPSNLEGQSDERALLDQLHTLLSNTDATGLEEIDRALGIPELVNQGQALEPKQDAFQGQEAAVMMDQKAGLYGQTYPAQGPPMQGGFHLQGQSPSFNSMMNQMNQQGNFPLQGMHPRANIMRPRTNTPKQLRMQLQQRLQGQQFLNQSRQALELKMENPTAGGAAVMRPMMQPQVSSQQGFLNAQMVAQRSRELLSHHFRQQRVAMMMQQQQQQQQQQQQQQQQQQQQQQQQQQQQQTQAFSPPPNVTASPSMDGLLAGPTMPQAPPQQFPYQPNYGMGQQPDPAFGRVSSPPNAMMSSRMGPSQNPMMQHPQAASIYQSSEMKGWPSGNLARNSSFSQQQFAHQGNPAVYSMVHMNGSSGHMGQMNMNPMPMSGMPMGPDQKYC
# [2] = tested on: transactivating tegument protein VP16 (Human herpesvirus 1), Gal4-VP16 luciferase reporter; test: VP16 transactivation inhibitors, counter-screen for SRC3 inhibitor project, cell-based, luminescence, high throughput (AID 588794); conditions: mammalian cells, VP16-driven luciferase reporter luminescence; at 3.6 µM; active compounds read high
# [3] = target: Nuclear receptor coactivator 1 (Homo sapiens) (UniProt Q15788); test: SRC1 coactivator transcriptional activity inhibitors, confirmation, cell-based, luminescence, quadruplicate (AID 588820;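 active = mean inhibition above 46.68%, the untreated control wells mean plus 3 SD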;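 note: 0% = DMSO wells and 100% = gossypol 36 µM treated wells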); conditions: HEK293 GAL4-SRC1 luciferase reporter, at 3.6 µM, active compounds read high
# Sequence of Nuclear receptor coactivator 1 (Homo sapiens) (Q15788 whole entry, looked up, the tested form may be a part): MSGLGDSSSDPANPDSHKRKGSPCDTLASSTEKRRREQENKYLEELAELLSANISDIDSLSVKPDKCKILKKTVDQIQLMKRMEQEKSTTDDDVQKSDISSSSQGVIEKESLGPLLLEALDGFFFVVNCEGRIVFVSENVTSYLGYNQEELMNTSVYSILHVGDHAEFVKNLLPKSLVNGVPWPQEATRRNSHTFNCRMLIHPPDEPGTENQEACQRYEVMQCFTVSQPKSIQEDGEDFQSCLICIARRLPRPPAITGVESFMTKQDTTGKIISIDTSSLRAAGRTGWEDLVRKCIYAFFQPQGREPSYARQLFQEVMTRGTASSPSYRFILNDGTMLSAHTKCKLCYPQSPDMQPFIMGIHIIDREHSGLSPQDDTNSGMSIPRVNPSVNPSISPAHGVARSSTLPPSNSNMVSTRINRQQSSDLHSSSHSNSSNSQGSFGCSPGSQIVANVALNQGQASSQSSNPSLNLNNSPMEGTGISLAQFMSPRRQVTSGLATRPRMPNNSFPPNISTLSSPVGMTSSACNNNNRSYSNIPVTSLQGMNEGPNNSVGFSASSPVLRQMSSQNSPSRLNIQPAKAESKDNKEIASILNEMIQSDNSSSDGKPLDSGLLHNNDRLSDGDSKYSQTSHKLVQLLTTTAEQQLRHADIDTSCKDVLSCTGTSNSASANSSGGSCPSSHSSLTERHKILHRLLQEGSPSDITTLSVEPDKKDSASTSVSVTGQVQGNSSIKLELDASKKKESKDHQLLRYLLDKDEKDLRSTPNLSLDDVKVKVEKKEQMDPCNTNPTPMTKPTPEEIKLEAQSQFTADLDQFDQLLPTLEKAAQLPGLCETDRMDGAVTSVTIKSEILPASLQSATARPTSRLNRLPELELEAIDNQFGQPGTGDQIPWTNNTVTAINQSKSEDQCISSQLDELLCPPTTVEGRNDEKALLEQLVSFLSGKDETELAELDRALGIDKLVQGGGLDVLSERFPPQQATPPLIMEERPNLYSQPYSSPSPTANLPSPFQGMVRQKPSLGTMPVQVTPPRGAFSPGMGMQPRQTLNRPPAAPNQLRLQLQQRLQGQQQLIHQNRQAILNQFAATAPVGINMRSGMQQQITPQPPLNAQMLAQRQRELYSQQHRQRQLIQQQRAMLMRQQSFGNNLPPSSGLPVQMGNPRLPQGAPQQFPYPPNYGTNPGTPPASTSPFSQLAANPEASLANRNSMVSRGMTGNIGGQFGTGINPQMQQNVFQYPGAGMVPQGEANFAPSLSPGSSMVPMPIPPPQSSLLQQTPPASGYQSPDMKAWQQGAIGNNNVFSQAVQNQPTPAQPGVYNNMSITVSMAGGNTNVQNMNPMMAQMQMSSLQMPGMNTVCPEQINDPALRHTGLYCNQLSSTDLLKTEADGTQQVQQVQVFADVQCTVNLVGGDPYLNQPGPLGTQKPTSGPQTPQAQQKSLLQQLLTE
# [4] = VP16 transactivation inhibitors, counter-screen for SRC1 inhibitor project, cell-based, luminescence, high throughput (AID 588824; in the data active = inhibition above about 25%); conditions: cell-based VP16 transactivation luciferase luminescence; at 3.6 µM; active compounds read high
# [5] = StAR promoter reporter inhibitors, counter-screen for LRH-1 inverse agonist project, cell-based, luminescence, high throughput (AID 651611; in the data active = inhibition above about 28%); conditions: StAR promoter luciferase reporter counterscreen, at 3.6 µM, active compounds read high
# [6] = target: Nuclear receptor subfamily 5 group A member 2 (Homo sapiens) (UniProt O00482); test: LRH-1 (NR5A2) inverse agonists, retest, confirmation, cell-based, luminescence (AID 651613; in the data active = inhibition above about 42%;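 note: HEK293T cells co-transfected with LRH-1 and StAR promoter luciferase reporter; 0% = vehicle wells and 100% = parental cells lacking receptor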); conditions: cell-based LRH-1 luciferase reporter, inverse agonism; at 3.6 µM; active compounds read high
# Sequence of Nuclear receptor subfamily 5 group A member 2 (Homo sapiens) (O00482 whole entry, looked up): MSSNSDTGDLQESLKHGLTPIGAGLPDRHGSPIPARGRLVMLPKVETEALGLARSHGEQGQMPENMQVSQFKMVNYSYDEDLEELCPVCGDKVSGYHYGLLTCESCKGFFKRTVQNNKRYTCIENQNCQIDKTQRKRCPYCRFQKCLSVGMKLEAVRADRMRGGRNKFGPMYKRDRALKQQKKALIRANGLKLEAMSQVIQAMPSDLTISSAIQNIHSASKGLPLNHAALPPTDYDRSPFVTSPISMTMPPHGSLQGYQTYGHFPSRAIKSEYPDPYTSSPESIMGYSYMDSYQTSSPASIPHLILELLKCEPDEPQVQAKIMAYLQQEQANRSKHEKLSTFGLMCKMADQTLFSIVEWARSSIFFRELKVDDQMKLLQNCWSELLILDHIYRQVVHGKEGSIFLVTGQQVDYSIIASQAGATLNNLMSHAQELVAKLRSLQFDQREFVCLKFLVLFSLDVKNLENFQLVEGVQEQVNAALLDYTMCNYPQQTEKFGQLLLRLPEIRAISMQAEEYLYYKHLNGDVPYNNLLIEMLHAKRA
# [7] = target: Steroidogenic factor 1 (Homo sapiens) (UniProt Q13285); test: SF1 (NR5A1) inverse agonists, counter-screen for LRH-1 inverse agonist project, cell-based, luminescence, high throughput (AID 651614; in the data active = inhibition above about 44%;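 note: cells cotransfected with StAR promoter reporter and SF1 expression vector; 0% = vehicle on cells with receptor and 100% = vehicle on cells lacking receptor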); conditions: cell-based SF1 luciferase reporter, at 3.6 µM, active compounds read high
# Sequence of Steroidogenic factor 1 (Homo sapiens) (Q13285 whole entry, looked up, the tested form may be a part): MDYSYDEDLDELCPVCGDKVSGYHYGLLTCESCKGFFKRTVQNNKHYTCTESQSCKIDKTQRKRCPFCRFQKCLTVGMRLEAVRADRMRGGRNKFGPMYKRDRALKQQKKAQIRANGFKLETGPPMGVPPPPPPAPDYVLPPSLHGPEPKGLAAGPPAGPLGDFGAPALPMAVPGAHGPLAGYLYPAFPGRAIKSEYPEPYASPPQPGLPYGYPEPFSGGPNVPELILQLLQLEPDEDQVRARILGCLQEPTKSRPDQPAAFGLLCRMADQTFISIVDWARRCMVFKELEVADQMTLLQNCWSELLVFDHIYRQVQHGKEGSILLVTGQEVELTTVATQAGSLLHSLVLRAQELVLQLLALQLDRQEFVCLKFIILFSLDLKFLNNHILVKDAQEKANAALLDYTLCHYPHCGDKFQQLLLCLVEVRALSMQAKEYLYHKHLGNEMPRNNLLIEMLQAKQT
# [8] = VP16 transactivation reporter inhibitors, counter-screen for LRH-1 inverse agonist project, cell-based, luminescence, high throughput (AID 651615; in the data active = inhibition above about 33%); conditions: Gal4-VP16 luciferase reporter cells, at 3.6 µM, active compounds read high
# [9] = tested on: transactivating tegument protein VP16 (Human herpesvirus 1); test: VP16 transactivation reporter inhibitors, counter-screen for SRC2 inhibitor project, cell-based, luminescence, single concentration (AID 652007; in the data active = inhibition above about 36%); conditions: cell-based VP16 transactivation luciferase reporter, at 8.9 µM, active compounds read high
# [10] = target: Nuclear receptor coactivator 2 (Homo sapiens) (UniProt Q15596); test: SRC2 coactivator transcriptional activity inhibitors, confirmation, cell-based, luminescence, HEK293, triplicate (AID 652008;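 active = mean inhibition above 46.5%, the solvent-only control mean plus 3 SD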;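 note: 0% = DMSO-treated cells and 100% = Gossypol at 36 µM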); conditions: HEK293 GAL4-SRC2 luciferase reporter, at 8.9 µM, active compounds read high
Structure (SMILES),inhibition [1],inhibition [2],inhibition [3],inhibition [4],inhibition [5],inhibition [6],inhibition [7],inhibition [8],inhibition [9],inhibition [10]
Cc1ccccc1-[n+]1c(-c2ccccc2)cc(-c2ccccc2)cc1-c1ccccc1,69.8% (active),86% (active),71.6% (active),84.6% (active),83.2% (active),109% (active),95.3% (active),94.7% (active),–,–
CN(C)c1ccc(C(=O)N/N=C/C23CC[C@@H](O)CC2(O)CC[C@@H]2[C@@H]3CCC3(C)C(C4=CC(=O)OC4)CCC23O)cc1 (stereo partly drawn),1.62%,23.4%,-57.9%,7.1%,–,–,–,–,–,–
CC1=C(N2CC2)C(=O)C(CO)=C(N2CC2)C1=O,96.1% (active),91.2% (active),86.1% (active),93% (active),–,–,–,–,–,–
CC(=NCc1ccc(F)cc1)c1c(O)n(C)c(=O)n(C)c1=O,11%,49.6% (active),12.8%,49.7% (active),39.6% (active),51.4% (active),73% (active),62.8% (active),–,–
Clc1ccc(C[n+]2c(-c3ccccc3)cc(-c3ccccc3)cc2-c2ccccc2)cc1,83.5% (active),66% (active),53.1% (active),73.6% (active),70.8% (active),110% (active),89.8% (active),94% (active),–,–
CCC1(OC(=O)CN)C(=O)OCc2c1cc1n(c2=O)Cc2cc3ccccc3nc2-1 (stereo not drawn),94.9% (active),82.8% (active),56.9% (active),77.3% (active),84% (active),103% (active),90.9% (active),82% (active),–,–
O=C1NC2C(O)C(O)C(O)C(O)C2c2cc3c(c(O)c21)OCO3 (stereo not drawn),97.3% (active),96% (active),93.4% (active),95% (active),96.4% (active),109% (active),97.7% (active),98.6% (active),79.7% (active),75.7% (active)
O=c1[nH]c2ccccc2n1C1CCN(C(c2cccc3ccccc23)c2nnnn2-c2ccc3c(c2)OCCO3)CC1 (stereo not drawn),33.8%,12.5%,-29.6%,10.9%,57.5% (active),27.6%,44% (active),27.7%,–,–
